This passage reports AC50 and outcome results from PubChem BioAssay (EPA / NIEHS).

Read-out in assay [1]: TIMP metallopeptidase inhibitor 2 (TIMP2), TIMP2 (gene 7077)
The assay is described as follows: BSK_KF3CT_TIMP2: BioMAP Diversity Plus: KF3CT Assay for TIMP metallopeptidase inhibitor 2 (TIMP2) Biomarker Activity (AID 2283071). The note with it: primary human keratinocytes with fibroblasts; actives raise or lower the signal. Summed up:
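Chemicals were dosed onto human skin primary co-cultures of keratinocytes and foreskin fibroblasts, and TIMP-2 was measured by ELISA after 24 hours. Activity in either direction was fitted relative to DMSO.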

Read-out in assay [2]: Transforming growth factor beta 1 (TGFb1), TGFB1 (gene 7040)
The experiment in a line: BSK_KF3CT_TGFb1: BioMAP Diversity Plus: KF3CT Assay for Transforming growth factor beta 1 (TGFb1) Biomarker Activity (AID 2283072). To be noted: primary human keratinocytes with fibroblasts; actives raise or lower the signal. The gist of the method: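 KF3CT co-culture (keratinocytes + fibroblasts), 24 h exposure → TGF-b1 ELISA → bidirectional fit, DMSO = baseline. Parallel SRB total-protein staining (0.1% SRB, 10% TCA fixation, 560 nm) for cytotoxicity.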

Read-out in assay [3]: C-C motif chemokine 2 (Homo sapiens) (UniProt P13500)
The assay is described as follows: BSK_KF3CT_MCP1: BioMAP Diversity Plus: KF3CT Assay for Monocyte Chemoattractant Protein 1 (MCP1/CCL2) Biomarker Activity (AID 2283073). The note with it: primary human keratinocytes with fibroblasts; actives raise or lower the signal. The gist of the method:
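Human keratinocyte–foreskin fibroblast co-culture; MCP-1 measured by ELISA 24 h after dosing. Bidirectional fit vs DMSO; cytotoxicity tracked by SRB total protein in parallel cultures.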

Read-out in assay [4]: Matrix Metallopeptidase 9 (MMP9), MMP9 (gene 4318)
The experiment in a line: BSK_KF3CT_MMP9: BioMAP Diversity Plus: KF3CT Assay for Matrix Metallopeptidase 9 (MMP9) Biomarker Activity (AID 2283074).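 As to AC50: MMP9 protein level quantified by ELISA in the co-culture.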 To be noted: primary human keratinocytes with fibroblasts; actives raise or lower the signal. Summed up: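 Values come from bidirectional fitting relative to DMSO of MMP-9 levels, which were measured by ELISA. Measurements were taken 24 h after chemical dosing of a keratinocyte and foreskin fibroblast co-culture.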

Read-out in assay [5]: urokinase plasminogen activator (uPA), PLAU (gene 5328)
The experiment in a line: BSK_KF3CT_uPA: BioMAP Diversity Plus: KF3CT Assay for urokinase plasminogen activator (uPA) Biomarker Activity (AID 2283075). To be noted: primary human keratinocytes with fibroblasts; actives raise or lower the signal. The gist of the method:
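Values derive from bidirectional fitting against DMSO controls. Keratinocyte/foreskin fibroblast co-cultures received chemical; 24 h later uPA was detected by ELISA, with SRB total-protein staining in parallel wells for overt cytotoxicity.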

Read-out in assay [6]: CD40, CD40 (gene 958)
The assay is described as follows: BSK_LPS_CD40: BioMAP Diversity Plus: LPS Assay for CD40 Biomarker Activity (AID 2283076). To be noted: primary human HUVEC with PBMC; actives raise or lower the signal. The gist of the method:
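HUVEC plus PBMC co-culture stimulated with LPS; CD40 quantified by ELISA 24 h after compound dosing. Fitting was bidirectional relative to DMSO. SRB staining of parallel cultures flagged overt cytotoxicity.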

Read-out in assay [7]: E-selectin (Homo sapiens) (UniProt P16581)
The experiment in a line: BSK_LPS_Eselectin: BioMAP Diversity Plus: LPS Assay for Eselectin Biomarker Activity (AID 2283077). The note with it: primary human HUVEC with PBMC; actives raise or lower the signal. The gist of the method: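 Human umbilical vein endothelial cells co-cultured with PBMC under LPS stimulation; cell-surface E-selectin measured by ELISA 24 h after dosing. Change in either direction versus DMSO, with SRB total-protein staining in parallel cultures for cytotoxicity.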

Read-out in assay [8]: Interleukin-8 (IL8), CXCL8 (gene 3576)
The assay is described as follows: BSK_LPS_IL8: BioMAP Diversity Plus: LPS Assay for Interleukin-8 (IL8) Biomarker Activity (AID 2283078). The note with it: primary human HUVEC with PBMC; actives raise or lower the signal. The gist of the method:
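Human umbilical vein endothelial cells co-cultured with PBMC, LPS-stimulated, exposed to compound for 24 h. IL-8 quantified by ELISA; fitted in both directions against DMSO, with SRB total-protein staining of parallel cultures for cytotoxicity.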

Assay [9] is described as follows: BSK_LPS_SRB: Viability Assessment in the BioMAP Diversity Plus: LPS Assay (AID 2283079).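 Also: total protein by sulforhodamine B absorbance as a cytotoxicity measure; measured one day after compound addition; fitted in both directions against DMSO so loss or gain of signal counts.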 The note with it: primary human HUVEC with PBMC. The gist of the method:
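Co-culture of human umbilical vein endothelial cells and PBMC, read 24 h after dosing. Total protein by 0.1% SRB staining after 10% TCA fixation, absorbance at 560 nm; bidirectional fit against DMSO.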

Read-out in assay [10]: Interleukin-1 alpha (IL1a), IL1A (gene 3552)
The assay is described as follows: BSK_LPS_IL1a: BioMAP Diversity Plus: LPS Assay for Interleukin-1 alpha (IL1a) Biomarker Activity (AID 2283080). To be noted: primary human HUVEC with PBMC; actives raise or lower the signal. Summed up:
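Human umbilical vein endothelial cells co-cultured with PBMC and stimulated with LPS; IL-1a measured by ELISA 24 h after dosing. Bidirectional fitting against DMSO; cytotoxicity checked by SRB staining in parallel cultures.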

Assay [11] can be described thus: BSK_LPS_PGE2: BioMAP Diversity Plus: LPS Assay for Prostaglandin E2 (PGE2) Biomarker Activity (AID 2283082). To be noted: primary human HUVEC with PBMC; actives raise or lower the signal. Summed up: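 Compounds were added to the LPS co-culture of endothelium and PBMC, and PGE2 was measured by ELISA after 24 h. Responses in either direction were fitted with DMSO as baseline.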

Read-out in assay [12]: Tissue Factor, F3 (gene 2152)
The experiment in a line: BSK_LPS_TissueFactor: BioMAP Diversity Plus: LPS Assay for Tissue Factor Biomarker Activity (AID 2283084). The note with it: primary human HUVEC with PBMC; actives raise or lower the signal. Summed up:
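Human umbilical vein endothelial cells co-cultured with PBMC were dosed with compound. Cell-surface CD142 was measured by ELISA 24 h later. Activity was fitted bidirectionally against DMSO, with SRB total-protein staining in parallel cultures for cytotoxicity.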

Read-out in assay [13]: Tumor necrosis factor (Homo sapiens) (UniProt P01375)
The assay is described as follows: BSK_LPS_TNFa: BioMAP Diversity Plus: LPS Assay for Tumour Necrosis Factor alpha (TNFa) Biomarker Activity (AID 2283085).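 As to AC50: TNFa protein level quantified by ELISA in the co-culture.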 To be noted: primary human HUVEC with PBMC; actives raise or lower the signal. Summed up:
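Cells (umbilical vein endothelium plus peripheral blood mononuclear cells) were dosed with chemical, incubated 24 h, then TNFa was quantified by ELISA; values derive from bidirectional fitting with DMSO as baseline.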

Read-out in assay [14]: Vascular cell adhesion molecule 1 (VCAM1), VCAM1 (gene 7412)
The assay is described as follows: BSK_LPS_VCAM1: BioMAP Diversity Plus: LPS Assay for Vascular cell adhesion molecule 1 (VCAM1) Biomarker Activity (AID 2283086). The note with it: primary human HUVEC with PBMC; actives raise or lower the signal. The gist of the method:
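Cells are dosed in an LPS-stimulated endothelial/mononuclear co-culture and, after 24 h, VCAM-1 is quantified by ELISA. Activity in either direction is fitted relative to the DMSO negative control.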

Read-out in a further assay: CD38, CD38 (gene 952)
The assay is described as follows: BSK_SAg_CD38: BioMAP Diversity Plus: SAg Assay for CD38 Biomarker Activity (AID 2283087). The note with it: primary human HUVEC with PBMC; actives raise or lower the signal. The gist of the method: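 CD38 quantified by ELISA (fluorescence) in a superantigen-activated endothelial cell–PBMC co-culture at 24 h post-dose. Activity fitted in both directions relative to DMSO; parallel SRB and Alamar Blue cytotoxicity read-outs.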

Read-out in assay [15]: CD40, CD40 (gene 958)
The experiment in a line: BSK_SAg_CD40: BioMAP Diversity Plus: SAg Assay for CD40 Biomarker Activity (AID 2283088). To be noted: primary human HUVEC with PBMC; actives raise or lower the signal. Summed up:
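HUVEC plus PBMC co-culture, superantigen-activated, with CD40 read by ELISA 24 h after dosing. Curves fitted in both directions against DMSO. Overt cytotoxicity checked by parallel SRB total-protein staining.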

Read-out in the next assay: CD69, CD69 (gene 969)
The assay is described as follows: BSK_SAg_CD69: BioMAP Diversity Plus: SAg Assay for CD69 Biomarker Activity (AID 2283089).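 As to AC50: cell surface CD69 protein quantified by ELISA with fluorescence detection.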 To be noted: primary human HUVEC with PBMC; actives raise or lower the signal. Summed up:
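ELISA, fluorescence read-out: CD69 on human umbilical vein endothelial cell + PBMC co-culture, 24 h post-dosing. Gain or loss of signal fitted bidirectionally against DMSO baseline.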

Read-out in assay [16]: Monocyte Chemoattractant Protein-1 (MCP1), CCL2 (gene 6347)
The experiment in a line: BSK_SAg_MCP1: BioMAP Diversity Plus: SAg Assay for Monocyte Chemoattractant Protein-1 (MCP1) Biomarker Activity (AID 2283090). To be noted: primary human HUVEC with PBMC; actives raise or lower the signal. The gist of the method: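 Values derive from bidirectional fitting of ELISA-measured MCP1 against DMSO controls. Readings were taken 24 h after dosing human vascular endothelial cells co-cultured with peripheral blood mononuclear cells under superantigen stimulation.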

Read-out in assay [17]: Macrophage colony-stimulating factor (MCSF), CSF1 (gene 1435)
The assay is described as follows: BSK_LPS_MCSF: BioMAP Diversity Plus: LPS Assay for Macrophage colony-stimulating factor (MCSF) Biomarker Activity (AID 2283083). To be noted: primary human HUVEC with PBMC; actives raise or lower the signal. Summed up:
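HUVEC–PBMC co-culture, M-CSF measured by ELISA 24 h after chemical dosing. Fitted in both directions relative to DMSO as negative control; overt cytotoxicity assessed by SRB total-protein staining in parallel cultures.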

The source made the active and inactive calls. The calls were made as follows: active = hit-call score of the fitted dose curve at least 0.9, where 1 is the maximum; inactive = score below 0.9.

E-selectin (Homo sapiens), sequence (P16581 whole entry, looked up): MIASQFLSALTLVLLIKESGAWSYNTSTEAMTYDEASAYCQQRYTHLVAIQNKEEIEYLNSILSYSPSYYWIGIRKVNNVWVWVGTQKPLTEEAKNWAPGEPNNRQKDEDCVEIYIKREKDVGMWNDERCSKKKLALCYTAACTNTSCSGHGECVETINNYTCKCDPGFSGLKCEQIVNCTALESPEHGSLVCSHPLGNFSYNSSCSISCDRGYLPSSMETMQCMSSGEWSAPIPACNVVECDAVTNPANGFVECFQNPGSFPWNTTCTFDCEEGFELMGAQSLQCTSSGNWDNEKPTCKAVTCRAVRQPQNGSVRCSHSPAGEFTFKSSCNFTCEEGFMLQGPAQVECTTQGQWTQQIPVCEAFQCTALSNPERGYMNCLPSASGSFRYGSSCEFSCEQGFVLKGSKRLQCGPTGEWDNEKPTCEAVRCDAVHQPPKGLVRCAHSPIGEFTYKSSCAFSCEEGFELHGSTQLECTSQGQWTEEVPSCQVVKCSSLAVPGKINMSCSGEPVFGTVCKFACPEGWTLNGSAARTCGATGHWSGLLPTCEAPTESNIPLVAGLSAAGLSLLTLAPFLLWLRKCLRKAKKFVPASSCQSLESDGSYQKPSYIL
Tumor necrosis factor (Homo sapiens), sequence (P01375 whole entry, looked up): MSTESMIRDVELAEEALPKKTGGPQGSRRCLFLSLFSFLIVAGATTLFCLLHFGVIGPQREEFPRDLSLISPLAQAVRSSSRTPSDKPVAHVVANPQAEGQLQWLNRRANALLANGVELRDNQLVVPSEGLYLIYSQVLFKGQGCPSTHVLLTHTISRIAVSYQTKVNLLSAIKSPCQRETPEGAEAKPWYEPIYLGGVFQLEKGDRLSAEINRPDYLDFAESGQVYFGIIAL

As for `CCCCC(CC)COP(=O)(Oc1ccccc1)Oc1ccccc1` (stereo not given), the AC50 in assay [1] was 6.54 µM (active); in [2], 5.46 µM (active); in assay [4] it was 3.71 µM (active); in [5], 4.9 µM (active); with CD40, CD40 (gene 958) [6], 13.5 µM (active); in assay [7] it was 20 µM (active). Further, the AC50 is 20 µM (active) in [8]; 20 µM (active) in assay [9]; 20 µM (active) in [10]; 20 µM (active) in assay [13]; 13 µM (active) in [14]; 20 µM (active) with CD38, CD38 (gene 952). Besides, the AC50 with CD40, CD40 (gene 958) [15] was 20 µM (active); with CD69, CD69 (gene 969), 13.3 µM (active). Besides, the outcome in [3], in [11], in [12] and in assay [16] was inactive.
As for `CCOP(=S)(OCC)SCn1nnc2ccccc2c1=O`, the outcome in assay [1] is “inactive”; in assay [2], “inactive”; in assay [3], “inactive”; in [4], “inactive”; in assay [5] it was “inactive”; in the assay with CD40, CD40 (gene 958) [6], “inactive”. The outcome in assay [7], in assay [8], in assay [9], in assay [10], in [11] and in assay [13] was inactive. Also, the outcome with CD38, CD38 (gene 952) is “inactive”; with CD40, CD40 (gene 958) [15], “inactive”; in the assay with CD69, CD69 (gene 969) it was “inactive”; in [16], “inactive”. The AC50 in [17] is 20 µM (active).
For `O=c1ssc(Cl)c1Cl`, the AC50 in [1] was 2.71 µM (active); in assay [2], 20 µM (active); in [3] it was 2.98 µM (active); in assay [4], 5.92 µM (active); in [5] it was 5.59 µM (active); with CD40, CD40 (gene 958) [6], 3.38 µM (active). Also, the AC50 in assay [7] is 6.46 µM (active); in [8], 7.38 µM (active); in [9], 5.34 µM (active); in [10], 4.19 µM (active); in assay [11], 2.22 µM (active); in [17], 4.28 µM (active). The AC50 in assay [14] is 6.59 µM (active); with CD38, CD38 (gene 952), 4.94 µM (active); with CD40, CD40 (gene 958) [15] it was 5.44 µM (active); with CD69, CD69 (gene 969), 6.02 µM (active); in [16], 5.35 µM (active). Besides, in assay [13], the outcome was inactive.
Consider `CSC(C)(C)C=NO`, for which the outcome in assay [1] was “inactive”; in assay [2] it was “inactive”; in assay [3], “inactive”; in assay [4], “inactive”; in [5] it was “inactive”; in the assay with CD40, CD40 (gene 958) [6], “inactive”. In addition, the result in [7], in assay [8], in assay [9], in assay [10], in [11] and in [12] was inactive. In addition, the outcome was “inactive” in assay [13]; “inactive” in the assay with CD38, CD38 (gene 952); “inactive” with CD40, CD40 (gene 958) [15]; “inactive” in the assay with CD69, CD69 (gene 969); “inactive” in assay [16].
